High-throughput results: PubChem, Broad Institute
Statin myotox sup: suppression of simvastatin myotoxicity; C2C12 myotubes + simvastatin, ATP luminescence, 48 h; scaled: DMSO 0, geranylgeraniol control 100; rescue of ATP level, % at 7.49 µM; hit rate 0.78% among 330,000; AID 602340;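 active = mean ATP rescue above about 67%, or every replicate alone reaching that limit, limit read from the data, passing the limit was not always enough; inconclusive = no clear call, values can overlap the other calls; inactive = mean under the limit and some replicate under it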;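 also: myotubes were challenged with 10 µM simvastatin during compound exposure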
Rtt109 HAT inh: inhibitors of Candida albicans Rtt109/Vps75 histone acetyltransferase; Q5AAJ8; purified Rtt109/Vps75, ThioGlo CoA-SH fluorescence, 4 h; inhibition, % at 34.9 µM; hit rate 0.16% among 330,000; AID 540336;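 active = inhibition of at least 50% in every replicate; inconclusive = best replicate reaches 50% inhibition but some replicates fall short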
Target sequence (Q5AAJ8 whole entry, looked up): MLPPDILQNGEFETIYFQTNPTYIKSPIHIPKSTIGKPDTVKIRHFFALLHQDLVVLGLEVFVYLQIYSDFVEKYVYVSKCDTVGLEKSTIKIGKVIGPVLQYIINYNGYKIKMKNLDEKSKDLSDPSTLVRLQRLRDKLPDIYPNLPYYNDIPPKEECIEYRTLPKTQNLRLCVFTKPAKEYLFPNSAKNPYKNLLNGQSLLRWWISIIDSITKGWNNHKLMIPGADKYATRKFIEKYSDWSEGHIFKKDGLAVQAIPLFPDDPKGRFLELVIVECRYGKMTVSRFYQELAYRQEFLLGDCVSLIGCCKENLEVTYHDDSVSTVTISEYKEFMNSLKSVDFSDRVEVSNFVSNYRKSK
esBAF inh: inhibitors of esBAF chromatin remodeling in mouse ES cells; Bmi1-luciferase knock-in reporter, 24 h; 100% = twice the neutral-well signal; reporter increase, % at 12.5 µM; hit rate 2% among 350,000; in the data active = activation above about 40%; inconclusive = no clear call, values can overlap the other calls;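 also: 0% = median of the plate's neutral control wells and 100% = double that signal; a rise in the Bmi1 reporter signal indicates esBAF inhibition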
MITF act: MITF TRPM1 promoter activation in melanoma cells; SK-MEL-5 TRPM1-promoter luciferase, 24 h; % of positive control, neutral wells = 0; activation, % at 12.5 µM; hit rate 0.75% among 300,000;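 active = mean activation of at least 80% with every replicate also reaching 80%; inconclusive = mean reaches 80% but some replicate falls short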;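 also: 0% = neutral control wells and 100% = parthenolide positive control wells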
Wnt act: Wnt/beta-catenin pathway activation; AID 743398; Wnt/beta-catenin reporter cell assay, activator, plate reader; hit rate 1.2% among 300,000; activation, % at 9.35 µM; in the data active = activation above about 30%, passing the limit was not always enough; inconclusive = no clear call, values can overlap the other calls;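 also: 0% = neutral control wells and 100% = positive control wells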
* marks the source's active call; other numbers are inactive results; ? = inconclusive; / = not tested or not shown. Compounds with a hit are over-represented: about 3.1% of the library has one in this group of screens.

SMILES	Statin myotox sup	Rtt109 HAT inh	esBAF inh	MITF act	Wnt act
Cc1ccc(-c2noc(-c3ccccc3F)n2)cc1	-6	-1	-15	12	57*
CCC(=O)Nc1ccc2c(c1)ncn2-c1ccc(OC)cc1	-45	-4	36	24	/
C[C@H](CO)N1C[C@H](C)[C@H](CN(C)Cc2ccc(Cl)c(Cl)c2)OCCCC[C@H](C)Oc2ccc(NC(=O)Nc3ccccc3)cc2C1=O	-64	/	-2	/	/
Cc1noc(C(=O)Nc2ccc(F)c(Cl)c2)c1Cl	8	-5	49*	25	7
CCOc1ccccc1/C=N/Nc1ccccc1[N+](=O)[O-]	29	7	54*	72	/
Cc1ccc(N/C=C/C(=O)c2cccs2)cc1C	/	0	/	3	4
CCCc1cc(C(=O)Nc2cc(Cl)ccc2O)no1	0	-4	83*	?	29
Cc1ccc(S(=O)(=O)Nc2ccc3c(c2)C(=O)N([C@@H](C)CO)C[C@@H](C)[C@@H](CN(C)C(=O)NC2CCCCC2)OCCCC[C@@H](C)O3)cc1	/	/	7	/	/
CCOC(=O)c1nn(-c2cccc(OC)c2)c(-c2ccccc2)c1C(=O)c1ccccc1	10	3	-2	-15	/
Cc1c(Cl)cccc1Nc1nc(N)nc(CSc2ncccn2)n1	39	1	52*	1	3
N#C/C(=N\Nc1ccccc1F)C(=N)N1CCCCC1	/	12	/	85*	28
O=C(Nc1ccccc1)c1ccccc1NC(=O)c1ccccc1[N+](=O)[O-]	-5	50*	-8	-4	0
CC(=O)Nc1sc2c(c1C#N)CCC(C)C2 (configuration not stated)	111*	3	18	15	0
O=C(C[C@H]1C[C@H]2c3cc(NC(=O)c4ccc5c(c4)OCO5)ccc3O[C@H]2[C@H](CO)O1)NCc1cccnc1	7	/	1	/	/
COc1cccc(C(=O)NC(=S)Nc2ccc(N3CCCC3)cc2)c1	-31	-3	-7	14	/
COc1ccc(C(=O)c2ccc(Cl)cc2Cl)cc1	/	-13	/	-1	/
COc1ccc(NC(=O)CSc2nnc(-c3ccccc3Cl)n2Cc2ccco2)c(OC)c1	115*	4	-5	-3	-3
Nc1c(C(=O)Nc2ccc3c(c2)OCCO3)nnn1Cc1ccccc1Cl	-4	13	74*	145*	25
C/C(=C\c1ccccc1)C(=O)Nc1cc(C)on1	-7	-10	56*	?	23
COc1ccc(-c2nnc(N)s2)cc1	-23	7	29	13	13
CCN(CC)c1ccc(/C=N/NC(=O)OC(C)(C)C)cc1	-23	7	70*	76	59*
O=C(C[C@@H]1C[C@H]2c3cc(NS(=O)(=O)c4ccc(F)cc4)ccc3O[C@H]2[C@H](CO)O1)NCC1CC1	-3	/	6	/	/
COC(=O)c1ccc(NC(=O)c2cccc(C)c2)cc1	-4	-1	28	37	3
Cc1c(C(=O)NC2CCOC2)oc2c(F)cccc12 (configuration not stated)	20	4	70*	?	1
O=[N+]([O-])c1ccc(-c2cnc3ccccc3n2)cc1	-1	-1	55*	/	4
SMILES	Statin myotox sup	Rtt109 HAT inh	esBAF inh	MITF act	Wnt act
C[C@H](CO)N1C[C@H](C)[C@H](CN(C)CC2CC2)Oc2ccc(NC(=O)c3ccncc3)cc2CC1=O	-11	/	6	/	/
C[C@@H]1CCCCO[C@H](CN(C)C)[C@H](C)CN([C@H](C)CO)C(=O)c2cc(NC(=O)CCCN(C)C)ccc2O1	1	/	-8	/	/
O=C(Nc1ccc([N+](=O)[O-])cc1Cl)c1cccc([N+](=O)[O-])c1	-9	/	37	/	2
CC(C)C(=O)Nc1nnc(CCN2CCCCC2)s1	-7	52*	-9	/	/
C[C@H]1CCCCO[C@@H](CN(C)CC2CCCCC2)[C@@H](C)CN([C@@H](C)CO)C(=O)c2cc(NC(=O)Cc3ccccc3)ccc2O1	/	/	0	/	/
CCC(=O)N(C)C[C@H]1Oc2ncc(C#Cc3ccccc3)cc2C(=O)N([C@H](C)CO)C[C@@H]1C	-7	/	-5	/	/
CN(C(=O)c1ccccc1Cl)C1CCCCC1	5	15	30	6	-2
O=C1C=C(c2ccc(C(=O)O)cc2)C[C@@H](c2ccc(F)cc2)C1	1	1	45*	48	14
COc1cccc(C(=O)Nc2ccc3c(c2)C(=O)N(C)C[C@@H](OC)[C@@H](C)CN[C@H](C)CO3)c1	5	/	3	/	/
CCSc1nnc(NC(=O)c2cc3c(s2)CCCC3)s1	2	0	54*	105*	/
COc1ccc(CNC(=O)Nc2cc(C)cc(C)c2)cc1	22	-4	12	33	27
C[C@@H]1CCCCO[C@@H](CN(C)CC2CCCCC2)[C@H](C)CN([C@H](C)CO)C(=O)c2cc(NC(=O)Nc3cccc4ccccc34)ccc2O1	/	/	-6	/	/
O=C(Nc1cnccn1)Nc1ccccc1Cl	1	11	7	7	12
O=C(O)c1ccccc1-c1cc2ccccc2[nH]1	/	-1	/	/	5
COc1ccc(N=C2SC(CC(=O)Nc3ccccc3)C(=O)N2Cc2ccco2)cc1 (configuration not stated)	-2	9	-5	-6	44*
COc1ccc(NC(=O)c2cc(F)c(F)cc2Cl)cc1Cl	0	-6	52*	56	20
COc1ccccc1/C=N\Nc1ccccc1[N+](=O)[O-]	/	-2	/	/	29
Cc1csc(NC(=O)Cc2ccc(F)cc2)n1	-6	-5	64*	42	-1
Cc1ccc(SCCNC(=S)Nc2ccc(C)c(C)c2)cc1	-8	5	0	/	/
CC(=O)OCCCN1c2ccccc2Nc2nnc(-c3ccccc3)cc21	-52	7	?	98*	/
Cc1noc(C)c1C(=O)OCC(=O)c1cc(C)n(Cc2ccccc2Cl)c1C	-15	5	28	55	41*
COc1ccc(CN2C(=O)CCC2(C)C(=O)NCc2cccnc2)c(OC)c1 (configuration not stated)	92*	2	9	0	-2
CCCCNc1c(-c2ccc(SC3CCCCC3)cc2)nc2ccccn12	-3	12	25	35	37*
CC(=O)c1cccc(NC(=O)NC2CCCCCCC2)c1	/	-4	/	10	0
COc1ccc(NC(=O)C2CCCN2c2ccc(OC)c(OC)c2)cc1OC (configuration not stated)	80*	-4	-4	-5	-5
O=C(Nc1ccc(F)c(Cl)c1)c1cccnc1	0	8	10	/	-1
COC(=O)c1c(NC(=O)c2ccc(C)o2)sc2c1CCCCC2	1	9	63*	/	52*
C[C@H](CO)N1C[C@H](C)[C@H](CN(C)C(=O)c2ccncc2)Oc2ncc(C#CC3CC3)cc2C1=O	48	/	/	/	/
O=C(c1ccc(C(F)(F)F)cc1)n1ccc(-c2cccs2)n1	/	-3	/	-2	42*
